Measured values published in the supplement of paper PMC11172423.

Each compound was assayed on Falciformispora senegalensis CBS197.79 (assay: growth relative to untreated control; higher = less inhibition, active = 20 or less). Conditions: 100 µM.
Procedure, shortened: (§1)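 Viability readout used either MTS (2 h, 490 nm) or resazurin (600 nm). Before this, hyphal fragments of M. mycetomatis MM55 or F. senegalensis CBS197.79 in colourless RPMI 1640 with L-glutamine and MOPS (68–72% transmission at 660 nm) had been exposed in 96-well plates to compound at 100 or 25 µM for 7 days at 37 °C. Growth denotes metabolic activity relative to the untreated growth control, with a medium-plus-dye blank subtracted from both.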

| SMILES | growth |
| --- | --- |
| CCOc1cc(C(C)(C)C)ccc1C1=N[C@@](C)(c2ccc(Cl)cc2)[C@@](C)(c2ccc(Cl)cc2)N1C(=O)N1CCN(CCCS(C)(=O)=O)CC1 | 101% (inactive) |
| C=CC[C@@H]1/C=C(\C)C[C@H](C)C[C@H](OC)[C@H]2O[C@@](O)(C(=O)C(=O)N3CCCC[C@H]3C(=O)O[C@H](/C(C)=C/[C@@H]3CC[C@@H](O)[C@@H](OC)C3)[C@H](C)[C@@H](O)CC1=O)[C@H](C)C[C@@H]2OC | 105% (inactive) |
| CC(C)Oc1ccc(-c2nc(-c3cccc4c3CC[C@@H]4NCCO)no2)cc1C#N | 6.46% (active) |
| S=C(NCc1ccc2c(c1)OCO2)N1CCN(c2ncnc3c2oc2ccccc23)CC1 | 106% (inactive) |
| CCOc1ccc(-c2nc(NC(=O)Cc3cccc(OC)c3)sc2C)cc1 | 80.5% (inactive) |
| CO/C=C(/C(=O)OC)c1ccccc1COc1c(C)c(-c2ccc(C)cc2C)nn1C | 15% (active) |
| O=C(NCCN1CCCC1)c1ccc(Nc2nccc(-c3ccc(Cl)cc3)n2)cc1 | 7.34% (active) |
| O[C@@H](c1cc(C(F)(F)F)nc2c(C(F)(F)F)cccc12)[C@H]1CCCCN1 | 14.8% (active) |
| N=C(N)Nc1ccc(C(=O)Oc2ccc3cc(C(=N)N)ccc3c2)cc1 | 66.5% (inactive) |
| Cc1nc(NCc2ccc(F)cc2)nc(NCC(C)(C)C)c1C | 17.8% (active) |
| CC(C)Nc1cccnc1N1CCN(C(=O)c2cc3cc(NS(C)(=O)=O)ccc3[nH]2)CC1 | 96.5% (inactive) |
| CC(C)(C)Nc1ncc2nc(Nc3cccc(C(F)(F)F)c3)n(CC3CCNC3)c2n1 (configuration not stated) | 91.5% (inactive) |
| N#Cc1ccc(-c2ccc3nc(Oc4ccc(C(F)(F)F)cn4)cn3c2)nc1 | 109% (inactive) |
| Cc1c2c(n3c(nc4ccccc43)c1C#N)N(CCN(C)C)CC2 | 88.2% (inactive) |
| O=C(c1ccc(Nc2nccc(-c3ccc(Cl)cc3)n2)cc1)N1CCS(=O)(=O)CC1 | 98.8% (inactive) |
| Cn1c(O)nnc1Cn1ccc(C(F)(F)F)c(Oc2cc(Cl)cc(C#N)c2)c1=O | 106% (inactive) |
| CCS(=O)(=O)N1CC(CC#N)(n2cc(-c3ncnc4[nH]ccc34)cn2)C1 | 104% (inactive) |
| O=C(NC1CCN(CCOc2ccc(Cl)cc2)CC1)c1c[nH]c2ccncc2c1=O | 84.8% (inactive) |

| SMILES | growth |
| --- | --- |
| Cc1ccc(-c2cc(C(F)(F)F)nn2-c2ccc(S(N)(=O)=O)cc2)cc1 | 9.81% (active) |
| Cc1cc(Nc2cc(N)ncn2)c(=O)n2c1C(=O)NC21CCCCC1 | 107% (inactive) |
| O=C(NC1CCCc2c1[nH]c1ccc(Cl)cc21)c1ccccn1 (configuration not stated) | 103% (inactive) |
| COc1cc(N2CCN(C)CC2)ccc1Nc1nccc(-c2cn(C)c3cnccc23)n1 | 75.1% (inactive) |
| Cc1cccc2c1N(C(=O)c1cc(Br)nn1-c1ncccc1Cl)CN(C(C)C)C2=O | 93.3% (inactive) |
| Cc1nn(C2CCS(=O)(=O)C2)c(C)c1C1Nc2ccccc2C(=O)N1Cc1ccc2c(c1)OCO2 (configuration not stated) | 93.6% (inactive) |
| OB(O)O | 104% (inactive) |
| C[C@H](NC(=O)c1cc2ccc(F)cc2[nH]1)c1ccccc1 | 101% (inactive) |
| CN(C)CCNC(=O)c1csc(Nc2ccc(Cl)c(Cl)c2)n1 | 83.6% (inactive) |
| CC(C)C(=O)OCC(=O)[C@@]12OC(C3CCCCC3)O[C@@H]1C[C@H]1[C@@H]3CCC4=CC(=O)C=C[C@]4(C)[C@H]3[C@@H](O)C[C@@]12C (some centres not stated) | 105% (inactive) |
| CS(=O)(=O)c1ccc(-c2cnn3c2NC(c2cccc(S(=O)(=O)C4CC4)c2)CC3)cc1 (configuration not stated) | 88.1% (inactive) |
| O=C1NCN(c2ccccc2)C12CCN(CCCC(c1ccc(F)cc1)c1ccc(F)cc1)CC2 | 14.7% (active) |
| CS(=O)(=O)NC1CCN(C(=O)c2ccc(Nc3nccc(-c4cc(Cl)cc(C(F)(F)F)c4)n3)cc2)C1 (configuration not stated) | 82.5% (inactive) |
| N#Cc1cccc(C(=O)NC2CCN(c3ccnc(Nc4ccc(F)cc4)n3)C2)c1 (configuration not stated) | 88.1% (inactive) |
| CN(C)c1ncc2nc(Nc3cc(Cl)cc(C(F)(F)F)c3)n(C3CCNCC3)c2n1 | 99.5% (inactive) |
| CN(c1ncc2nc(Nc3cc(Cl)cc(C(F)(F)F)c3)n(C3CCNCC3)c2n1)C1CC1 | 12.3% (active) |
| COc1c(C)c2c(c(O)c1C/C=C(\C)CCC(=O)O)C(=O)OC2 | 107% (inactive) |
| O=C(c1ccc(Nc2nccc(-c3ccc(C(F)(F)F)c(Cl)c3)n2)cc1)N1CC(O)C1 | 106% (inactive) |

The compounds below were run on Madurella mycetomatis MM55 in the same assay as above. Conditions: 25 µM.
Procedure, shortened: as §1

| SMILES | growth |
| --- | --- |
| CCOc1cc(C(C)(C)C)ccc1C1=N[C@@](C)(c2ccc(Cl)cc2)[C@@](C)(c2ccc(Cl)cc2)N1C(=O)N1CCN(CCCS(C)(=O)=O)CC1 | 86.9% (inactive) |
| C=CC[C@@H]1/C=C(\C)C[C@H](C)C[C@H](OC)[C@H]2O[C@@](O)(C(=O)C(=O)N3CCCC[C@H]3C(=O)O[C@H](/C(C)=C/[C@@H]3CC[C@@H](O)[C@@H](OC)C3)[C@H](C)[C@@H](O)CC1=O)[C@H](C)C[C@@H]2OC | 84.5% (inactive) |
| CC(C)Oc1ccc(-c2nc(-c3cccc4c3CC[C@@H]4NCCO)no2)cc1C#N | 3.06% (active) |
| S=C(NCc1ccc2c(c1)OCO2)N1CCN(c2ncnc3c2oc2ccccc23)CC1 | 73.4% (inactive) |
| CCOc1ccc(-c2nc(NC(=O)Cc3cccc(OC)c3)sc2C)cc1 | 99.6% (inactive) |
| CO/C=C(/C(=O)OC)c1ccccc1COc1c(C)c(-c2ccc(C)cc2C)nn1C | 6.33% (active) |
| O=C(NCCN1CCCC1)c1ccc(Nc2nccc(-c3ccc(Cl)cc3)n2)cc1 | 50.5% (inactive) |
| O[C@@H](c1cc(C(F)(F)F)nc2c(C(F)(F)F)cccc12)[C@H]1CCCCN1 | 5.4% (active) |
| N=C(N)Nc1ccc(C(=O)Oc2ccc3cc(C(=N)N)ccc3c2)cc1 | 79.9% (inactive) |
| Cc1nc(NCc2ccc(F)cc2)nc(NCC(C)(C)C)c1C | 6.77% (active) |
| CC(C)Nc1cccnc1N1CCN(C(=O)c2cc3cc(NS(C)(=O)=O)ccc3[nH]2)CC1 | 104% (inactive) |
| CC(C)(C)Nc1ncc2nc(Nc3cccc(C(F)(F)F)c3)n(CC3CCNC3)c2n1 (configuration not stated) | 114% (inactive) |
| N#Cc1ccc(-c2ccc3nc(Oc4ccc(C(F)(F)F)cn4)cn3c2)nc1 | 32.3% (inactive) |
| Cc1c2c(n3c(nc4ccccc43)c1C#N)N(CCN(C)C)CC2 | 101% (inactive) |
| O=C(c1ccc(Nc2nccc(-c3ccc(Cl)cc3)n2)cc1)N1CCS(=O)(=O)CC1 | 76.8% (inactive) |
| Cn1c(O)nnc1Cn1ccc(C(F)(F)F)c(Oc2cc(Cl)cc(C#N)c2)c1=O | 92.7% (inactive) |
| CCS(=O)(=O)N1CC(CC#N)(n2cc(-c3ncnc4[nH]ccc34)cn2)C1 | 94.3% (inactive) |
| O=C(NC1CCN(CCOc2ccc(Cl)cc2)CC1)c1c[nH]c2ccncc2c1=O | 90.2% (inactive) |

| SMILES | growth |
| --- | --- |
| Cc1ccc(-c2cc(C(F)(F)F)nn2-c2ccc(S(N)(=O)=O)cc2)cc1 | 98% (inactive) |
| Cc1cc(Nc2cc(N)ncn2)c(=O)n2c1C(=O)NC21CCCCC1 | 85.9% (inactive) |
| O=C(NC1CCCc2c1[nH]c1ccc(Cl)cc21)c1ccccn1 (configuration not stated) | 35.3% (inactive) |
| COc1cc(N2CCN(C)CC2)ccc1Nc1nccc(-c2cn(C)c3cnccc23)n1 | 36.2% (inactive) |
| Cc1cccc2c1N(C(=O)c1cc(Br)nn1-c1ncccc1Cl)CN(C(C)C)C2=O | 91.9% (inactive) |
| Cc1nn(C2CCS(=O)(=O)C2)c(C)c1C1Nc2ccccc2C(=O)N1Cc1ccc2c(c1)OCO2 (configuration not stated) | 82.2% (inactive) |
| OB(O)O | 98.7% (inactive) |
| C[C@H](NC(=O)c1cc2ccc(F)cc2[nH]1)c1ccccc1 | 83.1% (inactive) |
| CN(C)CCNC(=O)c1csc(Nc2ccc(Cl)c(Cl)c2)n1 | 47.4% (inactive) |
| CC(C)C(=O)OCC(=O)[C@@]12OC(C3CCCCC3)O[C@@H]1C[C@H]1[C@@H]3CCC4=CC(=O)C=C[C@]4(C)[C@H]3[C@@H](O)C[C@@]12C (some centres not stated) | 75.3% (inactive) |
| CS(=O)(=O)c1ccc(-c2cnn3c2NC(c2cccc(S(=O)(=O)C4CC4)c2)CC3)cc1 (configuration not stated) | 97.1% (inactive) |
| O=C1NCN(c2ccccc2)C12CCN(CCCC(c1ccc(F)cc1)c1ccc(F)cc1)CC2 | 7.29% (active) |
| CS(=O)(=O)NC1CCN(C(=O)c2ccc(Nc3nccc(-c4cc(Cl)cc(C(F)(F)F)c4)n3)cc2)C1 (configuration not stated) | 122% (inactive) |
| N#Cc1cccc(C(=O)NC2CCN(c3ccnc(Nc4ccc(F)cc4)n3)C2)c1 (configuration not stated) | 84.1% (inactive) |
| CN(C)c1ncc2nc(Nc3cc(Cl)cc(C(F)(F)F)c3)n(C3CCNCC3)c2n1 | 86.2% (inactive) |
| CN(c1ncc2nc(Nc3cc(Cl)cc(C(F)(F)F)c3)n(C3CCNCC3)c2n1)C1CC1 | 54.8% (inactive) |
| COc1c(C)c2c(c(O)c1C/C=C(\C)CCC(=O)O)C(=O)OC2 | 88% (inactive) |
| O=C(c1ccc(Nc2nccc(-c3ccc(C(F)(F)F)c(Cl)c3)n2)cc1)N1CC(O)C1 | 103% (inactive) |
